Measured values reported in the supplement of paper PMC3334620.
The full ranking holds about 33,000 sequences; the median of “E-score (-0.5 to 0.5)” is about -0.012, and the highest 2% start at about 0.27. Many of the other results were omitted from the sample, so the highest values are more common in it than they were.

What follows are sequences tested against T1, Vhr1 (UniProt P40522) (assay: PBM E-score (8-mer binding enrichment) (E-score (-0.5 to 0.5)); higher = stronger / more preferred TF binding). Details: protein concentration: 200 nM; construct: GST-full length.
T1 sequence: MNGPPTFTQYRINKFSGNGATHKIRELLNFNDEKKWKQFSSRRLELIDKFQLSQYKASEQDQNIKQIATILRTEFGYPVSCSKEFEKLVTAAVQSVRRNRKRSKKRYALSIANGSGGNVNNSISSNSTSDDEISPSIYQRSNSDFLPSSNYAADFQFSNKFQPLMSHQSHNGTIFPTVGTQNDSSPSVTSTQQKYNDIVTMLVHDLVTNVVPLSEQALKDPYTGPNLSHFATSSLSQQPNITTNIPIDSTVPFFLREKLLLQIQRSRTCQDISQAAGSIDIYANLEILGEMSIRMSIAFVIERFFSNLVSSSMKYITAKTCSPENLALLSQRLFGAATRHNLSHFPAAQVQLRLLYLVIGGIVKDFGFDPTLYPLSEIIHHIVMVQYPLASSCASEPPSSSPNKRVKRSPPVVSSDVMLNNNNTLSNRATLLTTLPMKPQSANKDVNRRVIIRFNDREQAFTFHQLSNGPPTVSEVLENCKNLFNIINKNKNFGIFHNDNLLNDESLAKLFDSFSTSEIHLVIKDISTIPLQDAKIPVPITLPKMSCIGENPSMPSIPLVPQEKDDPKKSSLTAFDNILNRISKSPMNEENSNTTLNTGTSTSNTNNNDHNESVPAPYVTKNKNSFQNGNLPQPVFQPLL
Procedure: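 Universal 'all 10-mer' protein binding microarrays (Agilent AMADID 015681) probed with GST-tagged S. cerevisiae TFs (full-length or DBD) made by in vitro transcription/translation (PURExpress), about 100-200 nM. Bound TF was detected with fluorescent anti-GST. Each ungapped 8-mer (which stands for itself and its reverse complement) is scored by the PBM enrichment score (E-score), a modified Wilcoxon-Mann-Whitney statistic from -0.5 to +0.5, computed with the Universal PBM Analysis Suite. Scale: above 0.35 generally sequence-specific binding.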

Sequence	PBM E-score
GGAGGGGA	0.219
CACCAAGG	0.0118
GCGCCCCA	-0.131
ACTACTAT	0.325
CGGAACCG	0.0495
AGGGCCAA	-0.299
AACACCAC	0.0462
CACTCACG	0.238
GACTCATC	0.452
GGTCATGA	0.239
GAAGATCA	-0.185
CCTGAGGC	-0.096
AGTCGCTA	0.174
CAGCCAGG	0.0621
CGCGAATC	0.193
ACACCCAT	0.191
TCCATGAA	0.123
ACCCGCGG	0.275
GCGGGTGA	0.293
GGGACACA	0.297
CCTGCACA	-0.0959
ATGCATGG	0.28
CCGAGTAG	0.1
AAGTCATC	0.323
AGGCGTGA	0.019

Sequence	PBM E-score
ACCCACAG	0.157
GAGACTCC	0.286
CATGGACC	-0.0938
CACTAACA	0.177
ATGACGCG	0.162
GAGTTAGA	-0.0441
CGCTGCCA	-0.0656
CACCCGCG	0.218
AGCAAGGG	-0.0155
AATCAGTG	0.0903
ACCATGAT	0.219
AAGGAGTC	0.203
GACCAGAC	-0.141
ATACTCAT	0.277
ATTCGGCC	0.0234
ATTGAGTA	0.308
CGGCCTCA	0.024
ACTCTTTC	-0.172
GACACACA	0.298
CCGCATGA	0.146
GATCACGC	0.193
CCTCGGCG	0.283
AAACCCGC	0.0774
CCACAGCA	0.088
TACTGCAA	-0.0559

Sequence	PBM E-score
ATTCATAG	0.0981
AAGTCCGA	-0.205
AAAGATTT	-0.134
ACCATAGG	0.0531
AATTCTTC	-0.211
GTAGGGTA	0.0298
GTGCTTAA	-0.136
ACGGCGAA	0.0608
CGAATCTC	-0.0376
TAGTCAGA	0.258
ACGTGTTC	-0.219
ACTTCTTG	-0.106
GGCCCAGA	-0.26
CACCCGCC	0.329
ATACTCAG	0.274
AGCTGACC	0.116
CGTGATTC	0.326
ATGAATCA	0.423
AGGCACAT	0.0884
CTCATGAA	0.0223
CGCCCGAA	-0.0969
AATCACAA	0.187
CAAGAATC	0.179
CTCATCAG	0.312
AGTCTGCC	0.0302

Sequence	PBM E-score
GGAATGCA	0.0844
GTAGTTGA	0.277
CCCACCCG	0.382
AGACTAAA	0.0442
AGGGTTGC	-0.068
AATCATAT	0.296
CGATCCCG	0.0117
CACAGTCA	0.244
AGCCTGAC	-0.0744
AATCTAGC	-0.218
AAACTGGG	-0.192
ACGTTCGC	-0.141
GGAGTCTA	0.0135
CAGACGGC	-0.0191
AGGGCTCC	-0.358
AGTCACGA	0.411
GGCAGACA	-0.0678
TGGTTGAA	-0.0692
CAGTCAGG	0.175
AACCCACT	0.246
GCCATGAC	0.0961
CTATATAC	0.241
CGTAATTA	-0.128
CATCTGGA	0.0944
GGTACTTA	-0.103

Sequence	PBM E-score
CCGGTGGC	-0.0116
AAGTGACA	0.0587
ACATTTAT	-0.0139
ACTTGCTC	-0.057
GACTCACC	0.469
ATAGACGG	0.00408
AGCTGTAC	0.016
ACTTGGCG	0.0405
CACTAATC	0.19
CTGGTATC	0.0298
TTGGTAAA	-0.12
ATTATACG	0.303
ACTGACCC	0.0589
CCACTCAG	0.0902
ACACGACT	0.277
ATCCCCGC	0.129
GACTCAGC	0.404
AGTATGAG	0.0941
CAAAAGGA	-0.2
TCGCAGCA	0.0961
AGCCATTG	0.172
ACTCAACA	0.289
AAATCACC	0.312
GCCGCGGC	0.237
CCACACAG	0.165

Sequence	PBM E-score
CGGATCCA	0.298
GTTGATAA	0.109
GGTGAGGA	0.00616
CTGCACAA	-0.0636
ATTCTGGG	-0.107
CCAGGGAG	0.09
CCGTGTTA	0.152
GAATTAGA	-0.172
CTGACTGC	0.298
GACTCCTA	0.384
AGGGCTCA	0.0814
AAATCACG	0.173
CTGATTAA	0.191
AGACCTGC	-0.147
CATACTCC	0.125
CGTGAAAC	-0.243
ATAGGCCA	-0.159
GGTAGTGA	0.159
ATGCAGTG	0.276
GTTTATAA	-0.168
AATCCACC	0.154
CCGCCAAC	0.163
TACAGTCA	0.294
AACGTCAA	-0.269
AGCCATTC	-0.00524

Sequence	PBM E-score
CTCGATTA	0.216
AACAGCAT	0.0405
CCTCACAC	-0.0104
AACTACTC	0.19
GGGAATGA	0.169
GAGTCCGA	0.308
ACATGAGC	0.0844
GACCCAAA	0.0473
AACTAGAA	-0.115
GCAGATTA	0.0608
GCCCACCC	0.284
TCCTGACA	0.107
GATGATGA	0.144
GGGCGTGA	0.297
GAGTGCCC	-0.0963
ACGAACCA	0.273
CTCGAGAA	-0.188
ATCACACC	0.288
AAGTCATT	-0.0196
CAGATAAG	-0.0755
AAGGCCCT	-0.164
ATGAATCC	0.0842
GAATCACA	0.341
ACGCTCCT	-0.065
AGAGAAGA	-0.148
